FAS-TE inh: blocks the thioesterase domain of human fatty acid synthase; recombinant FAS-TE, OMFH fluorogenic substrate, fluorescence endpoint; inhibition, % at 15 µM; 360,000 tested, 0.67% active; AID 602261;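 active means compounds whose normalised, plate-corrected inhibition of enzyme fluorescence in the single-dose primary screen is 50% or more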
proKLK7 act: proKLK7 (human) activation, primary screen; P49862; 370,000 tested, 0.9% active; activation, % at 7 µM; purified proKLK7, EDANS-DABCYL substrate fluorescence; 100% is mature enzyme control, 0% vehicle;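 active means activation above the mean of all tested compounds plus 3 SD, computed per campaign excluding outliers beyond control limits, cut at about 13% in these data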
Target sequence (P49862 whole entry, looked up): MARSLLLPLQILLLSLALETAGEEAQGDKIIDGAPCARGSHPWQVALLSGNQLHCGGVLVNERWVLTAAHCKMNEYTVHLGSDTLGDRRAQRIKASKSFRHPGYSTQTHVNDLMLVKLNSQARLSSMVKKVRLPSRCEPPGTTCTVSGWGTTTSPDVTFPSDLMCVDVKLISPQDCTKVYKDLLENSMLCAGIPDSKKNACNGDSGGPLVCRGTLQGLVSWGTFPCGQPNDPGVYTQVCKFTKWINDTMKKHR
Neddyl block: cullin neddylation inhibition | TR-FRET cullin neddylation, biochemical | calls only at 25 µM | 360,000 tested, 0.58% active | AID 651699 | P61081+Q13564; in the data active means inhibition above about 36%
PfG6PD inh: PfG6PD (Plasmodium falciparum) enzyme inhibition; PfGluPho enzyme, NADPH resazurin-diaphorase fluorescence; AID 504690; 350,000 tested, 0.78% active; inhibition, % at 20 µM;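 active means inhibition reaching at least a set limit at 20 µM in the primary screen, cut at about 59% in these data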
PfG6PD confirm: PfG6PD inhibition, single-dose confirmed | AID 504753 | recombinant PfGluPho, NADPH-diaphorase-resazurin fluorescence | shares compounds with PfG6PD inh | 2,400 tested, 34% active | inhibition, % at 20 µM;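 active means inhibition of at least 50% at 20 µM in any single replicate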
Diaphorase 10uM: diaphorase inhibition or oxidation at 10 uM NADPH | inhibition, % at 20 µM | 820 tested, 39% active | shares compounds with PfG6PD inh | diaphorase-coupled resazurin reduction, fluorescence, NADPH 10 uM;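 active means average inhibition reaching 50% or more with the compound at 20 µM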;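 further: resorufin red fluorescence formed as diaphorase reduces resazurin using NADPH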
Diaph ctr 30uM: diaphorase inhibition or oxidation at 30 uM NADPH; shares compounds with PfG6PD inh; Diaphorase/resazurin coupled assay, resorufin fluorescence; inhibition, % at 20 µM; 820 tested, 29% active; AID 504863;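 active means inhibition averaging 50% or more, tested at 20 µM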
Large screens that a line does not name were inactive (follow-up assays come after a bar, where shown). This is a sample that favours compounds with a hit; in the whole collection about 2.7% have one here.

COc1ccc(OC2C(=O)N(c3ccc(C)c(C)c3)C2c2ccc(OC)c(OC)c2)cc1 (stereo not given)	PfG6PD inh 97 | PfG6PD confirm inactive
COc1cc2c(cc1OC)CN(C(=O)CSc1ccc(F)cc1)CC2	none
COC(=O)c1sc2nc(-c3ccco3)ccc2c1N	PfG6PD inh 75.6 | PfG6PD confirm inactive
O=C(O)CCC(NC(=O)c1ccc(Cl)cc1)C(=O)O (stereo not given)	none
O=C(N/N=C/c1cccc2ccccc12)c1ccccc1Cl	PfG6PD inh 83 | PfG6PD confirm inactive
COc1ccc(-c2nnc(N(C)C(=O)C3CCOC3)s2)cc1 (stereo not given)	none
OCCCc1nc2n(n1)C(c1ccccc1Cl)C=C(c1cccs1)N2 (stereo not given)	none (not shown: proKLK7 act, Neddyl block)
COC(=O)c1cc(-c2ccc(-c3ccccc3)c(F)c2)c(=O)n2c1CCC2	none (no result: FAS-TE inh, Neddyl block, PfG6PD inh)
O=C(O)CSc1cc(NS(=O)(=O)c2cccc([N+](=O)[O-])c2)c2ccccc2c1O	PfG6PD inh 106 | PfG6PD confirm 89 | Diaphorase 10uM 51 | Diaph ctr 30uM inactive
O=C(O)CN(c1ccccn1)S(=O)(=O)c1ccc(Cl)cc1	none
CC(C)(C)N1Cc2nnn(CC3CCCCC3)c2-c2ccccc2S1(=O)=O	none (no result: FAS-TE inh, Neddyl block, PfG6PD inh)
CCC(CO)[n+]1c(C)cc(/C=C2\Sc3ccccc3N2Cc2ccccc2)cc1C (stereo not given)	PfG6PD inh 74 | PfG6PD confirm 54 | Diaphorase 10uM inactive | Diaph ctr 30uM inactive
CCN(CC)c1ccc(C=Nn2c(C)nnc2C)cc1	none (no result: FAS-TE inh, Neddyl block, PfG6PD inh)
CCCc1c(C(=O)N/N=C(\C)c2ccccn2)nnn1-c1nonc1N	none
CC[n+]1c(C)sc2c3ccsc3ccc21	PfG6PD inh 70 | PfG6PD confirm inactive
CCN(CC)c1ccc(C=NNC(=O)Cc2cc(=O)[nH][nH]2)c(O)c1	none (no result: FAS-TE inh, Neddyl block, PfG6PD inh)
COc1ccc(CN(CCN2CCOCC2)C(=O)c2ccc(F)cc2F)cc1OC	none (no result: FAS-TE inh, Neddyl block, PfG6PD inh)
COc1ccc(NC(=O)c2ccc3c(c2)N(C)CCS3)cc1	none
O=C(N[C@@H]1C[C@@H]2O[C@@H](CO)CC[C@@H]2O[C@@H]1CCc1ccc(-c2ccccc2)cc1)c1cnccn1	none (no result: FAS-TE inh, Neddyl block, PfG6PD inh)
[O-][N+](=Cc1ccccc1)c1ccc(Cl)cc1	PfG6PD inh 87 | PfG6PD confirm 92 | Diaphorase 10uM 62 | Diaph ctr 30uM inactive
CCn1c(SCc2nc3ccccc3[nH]2)nnc1-c1cnccn1	PfG6PD inh 67 | PfG6PD confirm inactive
CCOC(=O)C1CCN(C(=O)c2cc3cc4ccc(OC)cc4nc3o2)CC1	none (not shown: Neddyl block)
COC(=O)C1CN(Cc2cn(CCOC(C)=O)nn2)CCS(=O)(=O)N1Cc1ccccc1 (stereo not given)	none (no result: FAS-TE inh, Neddyl block, PfG6PD inh)
C=CCNC(=O)CN(C(=O)c1csc2ccc(Cl)cc12)c1cccc(Br)c1	none (no result: FAS-TE inh, Neddyl block, PfG6PD inh)
COc1cc(/C=N/n2cc(-c3ccccc3)[nH]c2=S)cc(OC)c1O	PfG6PD inh 60.7 | PfG6PD confirm 52.5 | Diaphorase 10uM inactive | Diaph ctr 30uM inactive
CCc1ccccc1Nc1ccc(C(=O)O)cc1N	none
O=C(/C=C/c1ccc2c(c1)OCO2)NCCSCc1ccc(Cl)cc1Cl	none
C=CCc1c(C)nc(C)nc1N/N=C/c1ccccc1O	PfG6PD inh 68 | PfG6PD confirm inactive
CCOC(=O)C1CCCN(C(=O)c2ccc3c(c2)CCO3)CC1 (stereo not given)	none (no result: PfG6PD inh)
O=C(Cn1sc2ccccc2c1=O)Nc1ccc(Br)cc1	PfG6PD inh 123 | PfG6PD confirm 91 | Diaphorase 10uM inactive | Diaph ctr 30uM inactive
CCOc1ccccc1NC(=S)Nn1cnnc1	PfG6PD inh 62 | PfG6PD confirm inactive
Cc1cccc(CN2C(=O)N/C(=C/c3ccc(C)s3)C2=O)c1	none
COc1ccccc1C(=O)NCC[N+](C)(C)C	none (no result: PfG6PD inh)
CCc1nnc(NC(=O)c2cccc(OC)c2)s1	PfG6PD inh 62 | PfG6PD confirm inactive
COc1ccc(CC(N)c2csc(NC(=O)c3cc(C(C)(C)C)oc3C)n2)cc1 (stereo not given)	none (no result: PfG6PD inh)
COc1ccc(C(=O)Nc2nnc(C(F)(F)F)s2)cc1	PfG6PD inh 118 | PfG6PD confirm 96 | Diaphorase 10uM 89 | Diaph ctr 30uM 62
CCCCN1C(=O)C(CC(=O)NC2CCCC2)CC(C(=O)N2CCCCCC2)=C1C (stereo not given)	none (no result: PfG6PD inh)
O=C(CSc1nc2ccc(Cl)cc2[nH]1)NC1CCCc2ccccc21 (stereo not given)	PfG6PD inh 107 | PfG6PD confirm 55 | Diaphorase 10uM inactive | Diaph ctr 30uM inactive

Screening data as filed in PubChem.
